Laboratory results from the supplement of paper PMC6555819.

Columns and labels:
Assay in all cases: PBM binding z-score (relative to random genomic background probes); higher = stronger binding; sequences stand for … in GC…GCGATTGACAGCGTAGAATGAAGG
[1] = tested on: FXR:RXRa (NR concentration 270 nM, RXRa partner concentration 90 nM)
How it was run: (§1)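 The probes on custom Agilent 4×180K protein-binding microarrays were double-stranded, with 34-nt variable regions bearing direct-repeat seeds, single-nucleotide variants, half-site ablations and random human genomic background sequences. Incubation lasted 1 h with ligand-free nuclear receptor dimers in PBS pH 7.4, 2% milk, 0.02% Triton X-100, 1 mM DTT, 0.2 mg/mL BSA and 0.4 mg/ml salmon testes DNA. Antibodies against each partner (one per run) detected bound dimers, and fluorescence scans were regression-normalized. Binding z-scores take the random background probes as reference.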

[2] = tested on: LXRa:RXRa (NR concentration 270 nM, RXRa partner concentration 90 nM)
How it was run: as §1

[3] = tested on: LXRa homodimer (NR concentration 270 nM)
How it was run: as §1

[4] = tested on: LXRb:RXRa (NR concentration 270 nM, RXRa partner concentration 90 nM)
How it was run: as §1

[5] = tested on: LXRb homodimer (NR concentration 270 nM)
How it was run: as §1

[6] = tested on: PPARa:RXRa (NR concentration 270 nM, RXRa partner concentration 90 nM)
How it was run: as §1

[7] = tested on: PPARg:RXRa (NR concentration 180 nM, RXRa partner concentration 90 nM)
How it was run: as §1

[8] = tested on: PPARg:RXRa 270nM:90nM, anti-RXR (NR concentration 270 nM, RXRa partner concentration 90 nM)
How it was run: as §1

[9] = tested on: PPARg:RXRa 30nM:10nM, anti-RXR (NR concentration 30 nM, RXRa partner concentration 10 nM)
How it was run: as §1

[10] = tested on: PPARg:RXRa 90nM:30nM, anti-RXR (NR concentration 90 nM, RXRa partner concentration 30 nM)
How it was run: as §1

[11] = tested on: PPARg:RXRa DBDmut IVT, anti-RXR (DBD mutation: RXRa K156A/R161A, NR concentration 270 nM, RXRa partner concentration 90 nM)
How it was run: as §1

[12] = tested on: PPARg:RXRa IVT, anti-PPARg (NR concentration 270 nM, RXRa partner concentration 90 nM)
How it was run: as §1

[13] = tested on: PPARg DBDmut:RXRa IVT, anti-PPARg (DBD mutation: PPARg1 K132A/R137A, NR concentration 270 nM, RXRa partner concentration 90 nM)
How it was run: as §1

[14] = tested on: PPARg DBDmut IVT, anti-PPARg (DBD mutation: PPARg1 K132A/R137A, NR concentration 270 nM)
How it was run: as §1

[15] = tested on: PPARg homodimer (NR concentration 180 nM)
How it was run: as §1

[16] = tested on: PXR:RXRa (NR concentration 270 nM, RXRa partner concentration 90 nM)
How it was run: as §1

[17] = tested on: PXR homodimer (NR concentration 270 nM)
How it was run: as §1

[18] = tested on: RARa:RXR (NR concentration 270 nM, RXRa partner concentration 90 nM)
How it was run: as §1

[19] = tested on: RARa homodimer (NR concentration 270 nM)
How it was run: as §1

[20] = tested on: RARb:RXRa (NR concentration 270 nM, RXRa partner concentration 90 nM)
How it was run: as §1

Sequence	PBM binding z-score [1]	PBM binding z-score [2]	PBM binding z-score [3]	PBM binding z-score [4]	PBM binding z-score [5]	PBM binding z-score [6]	PBM binding z-score [7]	PBM binding z-score [8]	PBM binding z-score [9]	PBM binding z-score [10]	PBM binding z-score [11]	PBM binding z-score [12]	PBM binding z-score [13]	PBM binding z-score [14]	PBM binding z-score [15]	PBM binding z-score [16]	PBM binding z-score [17]	PBM binding z-score [18]	PBM binding z-score [19]	PBM binding z-score [20]
TCACATAGGTAAAAGGTGAAAGTCGGTGTGGTAA	1.8	1.56	0.139	1.69	-0.337	4.37	5.76	6.66	5.78	7.03	2.98	3.19	0.93	0.575	1.93	1.81	0.153	3.24	0.922	1.92
TCTAGCAGGACAGAGGGTCACTCAAGAGGTACGG	0.869	1.11	-0.354	1.18	-0.839	2.19	1.45	2.25	2.15	2.31	0.809	0.465	-0.0481	-0.462	0.414	1.48	-0.392	2.3	-0.209	2.06
CCTCGCAGGACAGAAGGTCAGAGCTGTCCGCTTT	1.07	1.44	0.197	1.13	-0.678	1.86	-0.29	0.666	-0.929	0.0497	0.197	0.104	-2.21	-1.7	1.13	1.35	-0.203	1.84	-0.425	2.81
ACTCGGAGGACAAAGGTCTGAGCTACGCCAGTGA	-0.108	-0.415	-0.354	-0.796	-0.665	0.582	1.95	3.29	1.06	3.02	-0.243	0.315	-0.994	-1.15	0.144	-0.428	-0.379	-0.531	-0.889	1.3
TCTAGTTGGGCAAAGGTCACACACTCGAAATGCG	5.48	5.45	3.14	5.08	0.789	6.58	10.4	9.73	9.07	10.3	2.75	5.71	0.687	1.14	5.11	5.64	1.26	6.56	2.44	5.1
GCTTACGGGTCAAAGGTAATAGCATGAATAGAAT	6.06	4.07	-0.0184	4.32	0.154	6.32	9.59	8.1	7.14	8.44	4.96	5.28	1.42	0.842	1.61	4.26	-0.182	6.23	0.248	3.87
TCATATAGGTAAATGATAGGTGAAAGTCCGATCT	1.32	1.17	0.558	1.22	0.404	1.74	1.51	2.71	3.76	3.23	3.92	2.51	1.28	1.62	1.19	0.828	0.487	1.49	1.16	0.612
TCTTGTAGATCAAATGTTAAGAAAGCCGAAGCCT	0.704	0.517	-0.184	0.216	0.123	1.15	1.12	3.42	3.84	3.61	2.21	0.573	0.744	0.647	0.284	0.199	0.012	0.519	0.868	-0.134
CAAACTAGGTCGCCGGAAGGTCAAAGTCCGCATG	3.54	4.14	2.85	3.54	0.401	4.61	5.39	4.95	2.29	4.13	6.5	6.56	2.57	0.739	3.61	4.72	0.959	5.67	0.693	3.94
TCCTATAGGTAAAGGTGAAAGTCGAACGATATGA	1.05	1.25	-0.0559	1.25	-0.199	3.07	2.77	3.93	3.81	3.96	2.74	3.09	0.482	0.679	0.768	1.12	-0.316	1.49	0.203	1.96
ACAGACAGGGGAGTGAAGGTAACTCAGCTGGACG	0.0883	0.0557	-0.294	0.312	0.211	0.211	0.82	0.301	-0.0675	0.442	-0.166	-0.191	0.22	-0.386	0.229	-0.136	0.147	-0.342	0.313	0.21
ATATGTAGGTTAAGGATCATTCAGGTTGGTTCGC	0.726	1.25	0.404	1.18	0.352	4.46	8.08	7.41	6.08	8.34	7.22	7.16	3.09	2.12	1.49	1.19	0.266	1.13	1.1	1.2
TCTTTTAGATCAAAGGTTAAGAAAGCCGAAGCCT	1.68	2.05	0.26	2.19	0.802	4.08	6.36	6.92	6.34	7.4	2.09	3.01	1.08	1.12	1.05	2.05	0.154	2.88	0.435	2.07
TCTTGTAGATCAAAAGAGGTTAAGAAAGTGCGCT	0.748	3.35	-0.0772	1.66	-0.239	1.89	-0.0297	1.59	2.62	2.16	1.47	0.83	0.0222	0.122	0.373	2.86	0.102	1.79	-0.0887	0.887
TCTATTAGTTCAAGGGCAACCGACGAGTCCGTTT	1.82	1.97	1.24	1.45	0.602	2.23	0.394	2.66	3.94	3.37	2.36	1.14	0.61	1.22	1.87	2.28	2.5	1.55	1.41	3.08
